ATXN2 expr inh: Primary qHTS for Inhibitors of ATXN expression; AID 1745845, 2022; HEK-293 ATXN2-luciferase reporter, luminescence, 24 h; actives 0.72% (n = 360,000); Potency, µM (series often up to 57 µM), most hits filed as inhibitors; also: nearly all actives have a fitted effect of over 55% in size
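qHTS (up to 57 uM final) was run with 24 h compound exposure of reporter cells at 37 °C. Each well was multiplexed: SteadyGlo luminescence measured ATXN2-luciferase expression after a fluorogenic Gly-Phe-AFC viability readout (25 uM final).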
S2 tox: Viability Counterscreen for Primary qHTS for Inhibitors of ATXN expression; actives 0.49% (n = 400,000); S2 cells (HEK-293 line with an ATXN2-luciferase reporter) viability, CellTiter-Fluor protease fluorescence, 24 h; AID 651635, 2014; Potency, µM (titrated, usually from 56.7 µM), actives largely listed as cytotoxic; also: nearly all actives have a fitted effect of over 40% in size
KB-3-1 tox: qHTS assay for MDR1-selective chemotherapeutics: Primary screen using the parental adenocarcinoma cell KB-3-1 | AID 1347075, 2019 | Potency, µM (titrated, usually from 46.1 µM), most hits filed as cytotoxic | KB-3-1 viability, CellTiter-Glo ATP luminescence, 72 h | actives 1.4% (n = 400,000); also: nearly all actives have a fitted effect of over 60% in size
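Using CellTiter-Glo luminescence, growth of non-resistant KB-3-1 adenocarcinoma cells is assessed 72 h after pin-tool compound addition at 37 °C. Normalized responses across the concentration series yield fitted curves.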
KB-V1 MDR tox: qHTS assay for MDR1-selective chemotherapeutics: Primary screen using the drug-selected MDR subline cells KB-V1; KB-V1 MDR cells viability, CellTiter-Glo, 72 h; Potency, µM (doses to about 46.1 µM), most hits filed as cytotoxic; actives 3.4% (n = 400,000); also: nearly all actives have a fitted effect of over 60% in size
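Readout: CellTiter-Glo luminescence, 10 min after addition. Cells: KB-V1 MDR subline, 72 h at 37 degrees C with compound. Analysis: corrected, normalized data fitted to concentration-effect curves.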
TGFb inhibitor: qHTS for Inhibitors of TGF-b | HepG2 CAGA-GFP TGF-b/SMAD3 reporter, GFP fluorescence, 18 h; TGF-beta stimulated, 500 pg/mL final | Potency, µM (top dose mostly 46.1 µM), actives largely listed as inhibitors | actives 1.2% (n = 410,000) | AID 588855, 2011; also: nearly all actives have a fitted effect of over 65% in size
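Using HEPG2 CAGA-GFP reporter cells at 1000 cells/well, we pinned test compounds, stimulated with recombinant TGF-beta (500 pg/mL final) and measured total well GFP after 18 h.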
HepG2 viability: qHTS for Inhibitors of TGF-b: Cytotox Counterscreen; HepG2 CAGA-GFP viability, ATP luminescence, 18 h; Potency, µM (titrated, usually from 46.1 µM), usual class: cytotoxic; actives 0.76% (n = 410,000); AID 588856, 2011
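HepG2 CAGA-GFP cells (1000/well, DMEM with 1% FBS) received compound, then TGF-beta at 500 pg/mL final, and were incubated 18 hours at 37 degrees C. Viability was read by CellTiter-Glo luminescence. Media-only wells were set as complete cell-killing and DMSO as no toxicity.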
Each line names hits and unclear results; the compound was inactive in the other large screens. Sampled rows, rich in hits. Any-hit rate of the full collection: about 5.9%. Calls follow the shape of the dose curve; as a rule, active = well fitted curve in the direction sought with a large enough effect; inconclusive = small, poorly fitted or top-dose-only effect, or another doubt; inactive = no such curve, though single readings can be large; an effect the other way counts as inactive or inconclusive.

COc1cc2nc(CN(CCO)C3CS(=O)(=O)CC3O)nc(N3CCCCC3)c2cc1OC (stereo not given)	none (no result: ATXN2 expr inh, KB-3-1 tox, KB-V1 MDR tox, TGFb inhibitor, HepG2 viability)
Cc1ccc(C)c(NC(=S)NC(NC(=O)OCc2ccccc2)C(Cl)(Cl)Cl)c1 (stereo not given)	KB-V1 MDR tox 15µM
Cc1cc(CCCCCCCCc2cc(C)cc(=O)o2)oc(=O)c1	KB-V1 MDR tox 7.31µM
C=Cc1cc2c(cc1O)CCC1C2CCC2(C)C(O)CCC12 (stereo not given)	S2 tox inconclusive, KB-3-1 tox 18µM, KB-V1 MDR tox inconclusive
COc1ccc(NC(=O)CSc2ccccn2)cc1OC	none
COc1ccc(CCNC(=O)c2ccc3nc(-c4ccco4)c(-c4ccco4)nc3c2)cc1OC	ATXN2 expr inh inconclusive, KB-3-1 tox inconclusive, KB-V1 MDR tox 7.3µM
CSc1cccc(NC(=O)C2CCN(c3nc4ccccc4[nH]3)CC2)c1	TGFb inhibitor inconclusive (no result: ATXN2 expr inh, S2 tox)
CCOC(=O)c1c(NC(C)=O)sc2c1CCC(C=NCCCN(CC)CC)=C2Sc1ccccc1	ATXN2 expr inh inconclusive, KB-3-1 tox inconclusive, KB-V1 MDR tox 16.4µM (no result: S2 tox)
O=C1C2C(c3ccccc3)CC=CC2C(c2ccc3ccccc3c2)N1Cc1ccccc1 (stereo not given)	none (no result: ATXN2 expr inh, S2 tox, KB-3-1 tox, KB-V1 MDR tox)
OCCNc1c2ccccc2nc2c(F)c(F)c(F)c(F)c12	ATXN2 expr inh 7.52µM, KB-V1 MDR tox inconclusive (no result: S2 tox)
CCC/C=N/NC(=O)c1[nH]c2c([N+](=O)[O-])cccc2c1C	ATXN2 expr inh inconclusive, S2 tox inconclusive, KB-3-1 tox 23µM
CS(=O)(=O)N(CC(=O)NC1CCCCC1)Cc1ccc(F)cc1	KB-V1 MDR tox inconclusive
Brc1ccc(CSc2ccc3nnc(-c4cccnc4)n3n2)cc1	KB-V1 MDR tox 9.2µM
CC[n+]1c(C)cc2c(sc3ccccc32)c1C	KB-3-1 tox 2.6µM, TGFb inhibitor inconclusive
O=C(O)C1=CC[C@@H](c2ccc(Cl)cc2)N(S(=O)(=O)c2ccc(Cl)cc2)[C@H]1c1ccc(Br)cc1	TGFb inhibitor 13µM
Cc1ccc2cc(CN(Cc3ccc4c(c3)OCO4)Cc3nnnn3Cc3ccco3)c(=O)[nH]c2c1	S2 tox inconclusive, KB-3-1 tox inconclusive
Cc1ccc2nc(-c3ccc(NS(=O)(=O)c4c(C)n(C)c(=O)n(C)c4=O)cc3)sc2c1	KB-V1 MDR tox inconclusive, TGFb inhibitor inconclusive (no result: ATXN2 expr inh, S2 tox)
CCOC(=O)C1=C(C)c2ccccc2N(C(=O)OC)C1(C)C(=O)OCC (stereo not given)	ATXN2 expr inh inconclusive, TGFb inhibitor 13µM (no result: S2 tox)
O=C(Cc1ccccc1[N+](=O)[O-])NCCC1=CCCCC1	none
CCCn1c(-c2ccc(OC)cc2)nc2ccccc21	KB-3-1 tox inconclusive, KB-V1 MDR tox 18µM
CN(C)c1ccc(CN(C(=O)COc2ccc(Br)cc2)C2CCS(=O)(=O)C2)cc1 (stereo not given)	KB-V1 MDR tox 8.2µM
CCN1CCN(c2nc(Nc3cccc(OC)c3)nc(N)c2[N+](=O)[O-])CC1	KB-3-1 tox inconclusive (no result: ATXN2 expr inh)
Cc1cc(-c2ccccc2)nc(N/N=C/c2ccc(O)cc2)n1	KB-3-1 tox 20.6µM, KB-V1 MDR tox inconclusive
Cn1cc(C(=O)NCc2cccs2)c(=O)c2cc(S(=O)(=O)N3CCCC3)ccc21	ATXN2 expr inh inconclusive, S2 tox inconclusive, KB-V1 MDR tox 21µM
CC1=CC(C)(C)N(C(=O)CCl)c2cc(C)ccc21	none
O=C(Oc1cc(=O)oc2c1c(=O)n1c3c(cccc23)CC1)c1ccccc1	none (no result: S2 tox)
COc1ccc(/C=N/NC(=O)c2cccc(NC(=O)c3ccccc3Cl)c2)cc1	S2 tox inconclusive, KB-3-1 tox 16.4µM
C=CC[C@H](c1ccc(F)cc1)N(CC(C)C)S(=O)(=O)C=C	KB-3-1 tox inconclusive (no result: ATXN2 expr inh, S2 tox)
COc1ccc(Cn2cc(CN3CCc4onc(-c5ccc(Br)cc5)c4C3=O)nn2)cc1	KB-3-1 tox inconclusive, KB-V1 MDR tox 21µM (no result: ATXN2 expr inh, S2 tox, TGFb inhibitor, HepG2 viability)
N#CC1=C(SCC(=O)NC2CCCCC2)NC(=O)CC1c1ccco1 (stereo not given)	KB-3-1 tox 15µM
Cc1nc(NCc2c(F)cccc2F)sc1-c1ccn(CCN2CCOCC2)n1	none (no result: ATXN2 expr inh, KB-3-1 tox, KB-V1 MDR tox, TGFb inhibitor, HepG2 viability)
COc1ccc(-n2nc3c(c2NC(=O)C(C)Cl)CSC3)cc1 (stereo not given)	none (no result: ATXN2 expr inh)
Cc1nc2nc(NC(=O)c3ccc(F)cc3)[nH]n2c(=O)c1Cc1ccccc1	none (no result: ATXN2 expr inh, S2 tox, KB-3-1 tox, KB-V1 MDR tox)
Fc1ccc(C(c2ccc(F)cc2)N2CCN(CC=Cc3ccccc3)CC2)cc1	none (no result: S2 tox, KB-3-1 tox, KB-V1 MDR tox, TGFb inhibitor, HepG2 viability)
O=C(Nc1nnc(-c2ccc(F)cc2)o1)c1ccc(S(=O)(=O)N2CCOCC2)cc1	ATXN2 expr inh inconclusive, KB-3-1 tox 4.1µM, KB-V1 MDR tox inconclusive
CN[C@H](C)CCC=C(C)C	TGFb inhibitor inconclusive (no result: ATXN2 expr inh, S2 tox)
COc1ccc(Nc2nc(N)c([N+](=O)[O-])c(NCCO)n2)cc1	KB-3-1 tox inconclusive, TGFb inhibitor inconclusive
Cc1ccc(Nc2cc(C)nn2-c2nc(C)cc(C)n2)cc1	ATXN2 expr inh inconclusive, KB-3-1 tox inconclusive
O=C1C2=C(NC(=S)NC2c2ccc(Cl)cc2)NC(c2ccc(Cl)cc2)N1c1ccc(Cl)cc1 (stereo not given)	ATXN2 expr inh inconclusive, S2 tox inconclusive, KB-3-1 tox 16µM, KB-V1 MDR tox inconclusive, TGFb inhibitor inconclusive
Cc1ccc2nc(-c3ccc(NC(=O)C(F)(F)F)cc3)sc2c1	KB-3-1 tox inconclusive
FC(F)(F)c1cc(CCN2CCNC[C@@H]2c2ccccc2)cc(C(F)(F)F)c1	ATXN2 expr inh inconclusive, S2 tox 35.5µM, TGFb inhibitor inconclusive
Cc1ccc2c(c1)c1c(c(=O)n(-c3ccccc3)c(=O)n1CC(=O)c1ccc(F)cc1)n2C	none
Cc1nonc1OCC(C)(COc1nonc1C)NC(=O)c1ccc(Cl)cc1	KB-3-1 tox inconclusive, KB-V1 MDR tox 4.11µM
COc1ccc(S(=O)(=O)N2CCN(C(=O)c3cccnc3)CC2)cc1OC	none
CCOC(=O)N1CCC(N2CCN(S(=O)(=O)c3ccc4ccccc4c3)CC2)CC1	KB-V1 MDR tox 2.6µM, TGFb inhibitor inconclusive
CCCN(CCC)C(=O)c1cc(-c2ccc3c(c2)OCO3)nc2ccccc12	KB-V1 MDR tox 18µM
COc1ccccc1C(=O)N[C@@H]1c2ccccc2C2(CCN(Cc3c(O)cccc3OC)CC2)[C@H]1O	none (no result: ATXN2 expr inh, KB-3-1 tox, KB-V1 MDR tox, TGFb inhibitor, HepG2 viability)
Cc1ccc(OCCn2cc(C(=S)N3CCCC3)c3ccccc32)cc1C	S2 tox inconclusive, KB-3-1 tox 5.8µM, KB-V1 MDR tox 5.2µM, HepG2 viability 16µM

High-throughput results deposited in PubChem BioAssay by National Center for Advancing Translational Sciences (NCATS).
